Our source for the Potency values is PubChem BioAssay AID2589 (National Center for Advancing Translational Sciences (NCATS), 2010).

Molecules are shown by their SMILES. The source made the active and inactive calls. Calls follow the shape of the dose curve; as a rule, active = well fitted curve in the direction sought with a large enough effect; inactive = no such curve, though single readings can be large or run the other way.

Lysosomal acid glucosylceramidase (Homo sapiens), sequence (P04062 whole entry, looked up): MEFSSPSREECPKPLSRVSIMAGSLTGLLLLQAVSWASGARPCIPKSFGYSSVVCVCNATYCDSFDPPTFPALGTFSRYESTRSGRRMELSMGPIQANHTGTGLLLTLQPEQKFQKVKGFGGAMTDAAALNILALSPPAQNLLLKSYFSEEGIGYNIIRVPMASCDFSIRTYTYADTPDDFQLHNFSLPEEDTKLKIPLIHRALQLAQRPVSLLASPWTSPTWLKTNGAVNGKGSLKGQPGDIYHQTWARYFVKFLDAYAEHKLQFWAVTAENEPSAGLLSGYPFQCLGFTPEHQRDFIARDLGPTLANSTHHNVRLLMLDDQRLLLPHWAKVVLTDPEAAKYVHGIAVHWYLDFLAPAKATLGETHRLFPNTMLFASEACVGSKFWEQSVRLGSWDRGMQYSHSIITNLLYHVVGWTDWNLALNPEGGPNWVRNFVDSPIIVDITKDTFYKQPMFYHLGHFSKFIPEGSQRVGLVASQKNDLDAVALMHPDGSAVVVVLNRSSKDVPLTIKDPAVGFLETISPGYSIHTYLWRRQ

The target in this experiment is Lysosomal acid glucosylceramidase (Homo sapiens) (UniProt P04062). Kind of experiment: qHTS Assay for Inhibitors and Activators of N370S glucocerebrosidase as a Potential Chaperone Treatment of Gaucher Disease: Chaperone Activity in Non-Gauche Fibroblasts After Multi-day Incubation with Compound. The note with it: Wild-type fibroblasts, GC immunofluorescence, 5-day incubation. The text has this:
NIH Chemical Genomics Center [NCGC] NIH Molecular Libraries Probe Production Centers Network [MLPCN] MLPCN Grant: MH086442-01 Assay Submitter (PI): Wei Zheng Glucocerebrosidase (GC) catalyzes the hydrolysis of beta-glucocerebroside to glucose and ceramide in lysosomes. Mutations in the glucocerebrosidase gene result in Gaucher disease, an autosomal recessive lysosomal storage disorder. Many of the mutations encountered in patients with Gaucher disease are missense alterations that may cause misfolding, decreased stability and/or mistrafficking of this lysosomal protein. […] These inhibitors include iminosugar analogs and three non-iminosugar inhibitors identified from a previous HTS of 62,000 compounds with the wild type recombinant enzyme. However, the enhancement of enzyme activity by the chaperone action of an enzyme inhibitor must be balanced against the direct inhibition of the enzyme. An enzyme activator could also function as a chaperone by binding to the enzyme and helping to correct its misfolding and mistrafficking. […] This assay attempts to quantitate translocated glucocerebrosidase protein in patient-derived fibroblasts following extended compound incubation. […]
NCGC Assay Protocol Summary: 1. […] Visualized using a fluorescence microscope and the intensity of fluorescence in the selected areas were calculated. […]
In general terms: Quantitative high-throughput screening tests each substance at several concentrations.
As for `S=C(NCCCc1cnc[nH]1)NCCCN(Cc1ccc(Cl)c(Cl)c1)c1ccc(Br)cn1`, the Potency was 708 nM (active).

Turning to `O=S(=O)(c1ccc2ccccc2c1)N1CCN(c2nc(-c3cccs3)nc3ccccc23)CC1`, the Potency is 1260 nM (active).
